Laboratory results taken from the supplement of paper PMC7411054.
Counter-ions that a name gives are not always drawn.

How the values were obtained:
Settings in all cases: treatment time: 24 h
[1] = system: A549-ACTB-RAB5A; test: phenotypically active (imaging signature differs from DMSO and reproducible) at any of 0.3-9 uM (binary (1 = active, 0 = inactive)); higher = active
In short: (§1)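 Each of fifteen gene-edited A549, HepG2 and WPMY1 reporter lines, marked with BFP for segmentation and GFP and RFP/FusionRed, was treated in four wells at 0.3, 1, 3 or 9 µM for 24 h prior to live imaging. Normalisation of per-well live-cell features used solvent control wells. Deviation needed ≥3 of 4 wells beyond the 95th percentile of control Euclidean distances, and reproducibility needed a median replicate Pearson correlation above the 95th percentile of non-replicates. Both were required for phenotypic activity.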

[2] = system: A549-CANX-COX4; test: as above
In short: as §1

[3] = system: A549-GM130-SQSTM1; test: as above
In short: as §1

[4] = system: A549-TP53BP1-CLTA; test: as above
In short: as §1

[5] = system: A549-TUBA1B-RELA; test: as above
In short: as §1

[6] = system: HepG2-ACTB-RAB5A; test: as above
In short: as §1

[7] = system: HepG2-CANX-COX4; test: as above
In short: as §1

[8] = system: HepG2-GM130-SQSTM1; test: as above
In short: as §1

[9] = system: HepG2-TP53BP1-CLTA; test: as above
In short: as §1

[10] = system: HepG2-TUBA1B-RELA; test: as above
In short: as §1

[11] = system: WPMY1-ACTB-RAB5A; test: as above
In short: as §1

[12] = system: WPMY1-CANX-COX4; test: as above
In short: as §1

[13] = system: WPMY1-GM130-SQSTM1; test: as above
In short: as §1

[14] = system: WPMY1-TP53BP1-CLTA; test: as above
In short: as §1

[15] = system: WPMY1-TUBA1B-RELA; test: as above
In short: as §1

[16] = system: A549-ACTB-RAB5A; test: lowest phenotypically active concentration; higher = less potent
In short: as §1

[17] = system: A549-CANX-COX4; test: as above
In short: as §1

[18] = system: A549-GM130-SQSTM1; test: as above
In short: as §1

[19] = system: HepG2-GM130-SQSTM1; test: as above
In short: as §1

[20] = system: WPMY1-GM130-SQSTM1; test: as above
In short: as §1

Row | SMILES | phenotypically active [1] | phenotypically active [2] | phenotypically active [3] | phenotypically active [4] | phenotypically active [5] | phenotypically active [6] | phenotypically active [7] | phenotypically active [8] | phenotypically active [9] | phenotypically active [10] | phenotypically active [11] | phenotypically active [12] | phenotypically active [13] | phenotypically active [14] | phenotypically active [15] | lowest phenotypically active concentration [16] [µM] | lowest phenotypically active concentration [17] [µM] | lowest phenotypically active concentration [18] [µM] | lowest phenotypically active concentration [19] [µM] | lowest phenotypically active concentration [20] [µM]
1 | Nc1ccncc1 [dalfampridine] | 0 (inactive) | 0 (inactive) | 0 (inactive) | 0 (inactive) | 0 (inactive) | 0 (inactive) | 0 (inactive) | 0 (inactive) | 0 (inactive) | 0 (inactive) | 0 (inactive) | 0 (inactive) | 0 (inactive) | 0 (inactive) | 0 (inactive) | – | – | – | – | –
2 | CCCC(C)C1(CC)C(=O)N=C(S)NC1=O (stereo not given) [thiopental] | 0 (inactive) | 0 (inactive) | 0 (inactive) | 0 (inactive) | 0 (inactive) | 0 (inactive) | 0 (inactive) | 0 (inactive) | 0 (inactive) | 0 (inactive) | 0 (inactive) | 0 (inactive) | 0 (inactive) | 0 (inactive) | 0 (inactive) | – | – | – | – | –
3 | O[C@H]1[C@H](O)[C@@H](O)CN2CC[C@H](O)[C@H]12 [Castanospermine] | 0 (inactive) | 0 (inactive) | 0 (inactive) | 0 (inactive) | 0 (inactive) | 0 (inactive) | 0 (inactive) | 0 (inactive) | 0 (inactive) | 0 (inactive) | 0 (inactive) | 0 (inactive) | 0 (inactive) | 0 (inactive) | 0 (inactive) | – | – | – | – | –
4 | C[C@@H]1CN([C@H]2CC[C@](C#N)(c3ccc(F)cc3)CC2)CC[C@]1(C(=O)O)c1ccccc1 [levocabastine] | 0 (inactive) | 0 (inactive) | 0 (inactive) | 0 (inactive) | 0 (inactive) | 0 (inactive) | 0 (inactive) | 0 (inactive) | 0 (inactive) | 0 (inactive) | 0 (inactive) | 0 (inactive) | 0 (inactive) | 0 (inactive) | 0 (inactive) | – | – | – | – | –
5 | C=CCC1(C(C)C#CCC)C(=O)NC(=O)N(C)C1=O (stereo not given) [methohexital] | 0 (inactive) | 0 (inactive) | 0 (inactive) | 0 (inactive) | 0 (inactive) | 0 (inactive) | 0 (inactive) | 0 (inactive) | 0 (inactive) | 0 (inactive) | 0 (inactive) | 0 (inactive) | 0 (inactive) | 0 (inactive) | 0 (inactive) | – | – | – | – | –
6 | CCN1C[C@]2(COC)CC[C@H](O)[C@@]34[C@@H]5C[C@H]6[C@H](OC(C)=O)[C@@H]5[C@](O)(C[C@@H]6OC)[C@H](C[C@H]23)[C@H]14 [Condelphine] | 0 (inactive) | 0 (inactive) | 0 (inactive) | 0 (inactive) | 0 (inactive) | 0 (inactive) | 0 (inactive) | 0 (inactive) | 0 (inactive) | 0 (inactive) | 0 (inactive) | 0 (inactive) | 0 (inactive) | 0 (inactive) | 0 (inactive) | – | – | – | – | –
7 | CNC(=O)Oc1ccc2c(c1)[C@]1(C)CCN(C)O[C@@H]1N2C [Geneserine] | 0 (inactive) | 0 (inactive) | 0 (inactive) | 0 (inactive) | 0 (inactive) | 0 (inactive) | 0 (inactive) | 0 (inactive) | 0 (inactive) | 0 (inactive) | 0 (inactive) | 0 (inactive) | 0 (inactive) | 0 (inactive) | 0 (inactive) | – | – | – | – | –
8 | c1cncc(C2CC3CCN2CC3)c1 (stereo not given) [RJR 2429 dihydrochloride] | 0 (inactive) | 0 (inactive) | 0 (inactive) | 0 (inactive) | 0 (inactive) | 0 (inactive) | 0 (inactive) | 0 (inactive) | 0 (inactive) | 0 (inactive) | 0 (inactive) | 0 (inactive) | 0 (inactive) | 0 (inactive) | 0 (inactive) | – | – | – | – | –
9 | CC[C@H]1CN2CCc3cc(OC)c(OC)cc3[C@@H]2C[C@@H]1C[C@H]1NCCc2cc(OC)c(OC)cc21 [emetine] | 1 (active) | 1 (active) | 1 (active) | 1 (active) | 1 (active) | 1 (active) | 1 (active) | 1 (active) | 1 (active) | 1 (active) | 1 (active) | 1 (active) | 1 (active) | 1 (active) | 1 (active) | ≤ 0.3 | ≤ 0.3 | ≤ 0.3 | ≤ 0.3 | ≤ 0.3
10 | C=C[C@]12CN(C)[C@@H]3[C@H]4CO[C@H](C[C@H]41)[C@]1(C(=O)Nc4ccccc41)[C@@H]32 [Gelsemine] | 0 (inactive) | 0 (inactive) | 0 (inactive) | 0 (inactive) | 0 (inactive) | 0 (inactive) | 0 (inactive) | 0 (inactive) | 0 (inactive) | 0 (inactive) | 0 (inactive) | 0 (inactive) | 0 (inactive) | 0 (inactive) | 0 (inactive) | – | – | – | – | –
11 | CNCC(O)c1ccc(O)c(OC)c1 (stereo not drawn) [Metanephrine hydrochloride DL] | 0 (inactive) | 0 (inactive) | 0 (inactive) | 0 (inactive) | 0 (inactive) | 0 (inactive) | 0 (inactive) | 0 (inactive) | 0 (inactive) | 0 (inactive) | 0 (inactive) | 0 (inactive) | 0 (inactive) | 0 (inactive) | 0 (inactive) | – | – | – | – | –
12 | CCN1C[C@]2(COC)CC[C@H](OC)[C@]34[C@@H]5C[C@H]6[C@H](OC)[C@@H]5[C@@]5(C[C@@H]6OC)OCO[C@@]5([C@H]13)[C@@H](O)[C@H]24 [Delcorine] | 0 (inactive) | 0 (inactive) | 0 (inactive) | 0 (inactive) | 0 (inactive) | 0 (inactive) | 0 (inactive) | 0 (inactive) | 0 (inactive) | 0 (inactive) | 0 (inactive) | 0 (inactive) | 0 (inactive) | 0 (inactive) | 0 (inactive) | – | – | – | – | –
13 | COc1ccc(C(=O)Cc2c(CCN(C)C)cc3c(c2OC)OCO3)c(C(=O)O)c1OC [Narcétine] | 0 (inactive) | 0 (inactive) | 0 (inactive) | 0 (inactive) | 0 (inactive) | 0 (inactive) | 0 (inactive) | 0 (inactive) | 0 (inactive) | 0 (inactive) | 0 (inactive) | 0 (inactive) | 0 (inactive) | 0 (inactive) | 0 (inactive) | – | – | – | – | –
14 | COc1ccc(OC)c(C(O)C(C)N)c1 (stereo not given) [methoxamine] | 0 (inactive) | 0 (inactive) | 0 (inactive) | 0 (inactive) | 0 (inactive) | 0 (inactive) | 0 (inactive) | 0 (inactive) | 0 (inactive) | 0 (inactive) | 0 (inactive) | 0 (inactive) | 0 (inactive) | 0 (inactive) | 0 (inactive) | – | – | – | – | –
15 | CN(C)NC(=O)CCC(=O)O [Daminozide] | 0 (inactive) | 0 (inactive) | 0 (inactive) | 0 (inactive) | 0 (inactive) | 0 (inactive) | 0 (inactive) | 0 (inactive) | 0 (inactive) | 0 (inactive) | 0 (inactive) | 0 (inactive) | 0 (inactive) | 0 (inactive) | 0 (inactive) | – | – | – | – | –
16 | C/C=C1\C[C@@H](C)[C@](O)(CO)C(=O)OCC2=CCN3CC[C@@H](OC1=O)[C@@H]23 [Retrorsine] | 0 (inactive) | 0 (inactive) | 0 (inactive) | 0 (inactive) | 0 (inactive) | 0 (inactive) | 0 (inactive) | 0 (inactive) | 0 (inactive) | 0 (inactive) | 0 (inactive) | 0 (inactive) | 0 (inactive) | 0 (inactive) | 0 (inactive) | – | – | – | – | –
17 | CN1CCc2cc3c(cc2[C@H]1[C@@H]1OC(=O)c2c1ccc1c2OCO1)OCO3 [bicuculine] | 0 (inactive) | 0 (inactive) | 0 (inactive) | 0 (inactive) | 0 (inactive) | 0 (inactive) | 0 (inactive) | 0 (inactive) | 0 (inactive) | 0 (inactive) | 0 (inactive) | 0 (inactive) | 0 (inactive) | 0 (inactive) | 0 (inactive) | – | – | – | – | –
18 | C#CCN(C)[C@H](C)Cc1ccccc1 [selegiline] | 0 (inactive) | 0 (inactive) | 0 (inactive) | 0 (inactive) | 0 (inactive) | 0 (inactive) | 0 (inactive) | 0 (inactive) | 0 (inactive) | 0 (inactive) | 0 (inactive) | 0 (inactive) | 0 (inactive) | 0 (inactive) | 0 (inactive) | – | – | – | – | –
19 | NCC1(CC(=O)O)CCCCC1 [gabapentin] | 0 (inactive) | 0 (inactive) | 0 (inactive) | 0 (inactive) | 0 (inactive) | 0 (inactive) | 0 (inactive) | 0 (inactive) | 0 (inactive) | 0 (inactive) | 0 (inactive) | 0 (inactive) | 0 (inactive) | 0 (inactive) | 0 (inactive) | – | – | – | – | –
20 | Clc1ccc2c(c1)C(c1ccccc1)=NCc1nncn1-2 [estazolam] | 0 (inactive) | 0 (inactive) | 0 (inactive) | 0 (inactive) | 0 (inactive) | 0 (inactive) | 0 (inactive) | 0 (inactive) | 0 (inactive) | 0 (inactive) | 0 (inactive) | 0 (inactive) | 0 (inactive) | 0 (inactive) | 0 (inactive) | – | – | – | – | –
21 | COc1ccc2c(c1)/C(=C/c1c[nH]cn1)C(=O)N2 | 1 (active) | 1 (active) | 1 (active) | 1 (active) | 1 (active) | 1 (active) | 1 (active) | 1 (active) | 1 (active) | 1 (active) | 1 (active) | 1 (active) | 1 (active) | 1 (active) | 1 (active) | 1 | 1 | 1 | ≤ 0.3 | 1
22 | CCCCCOc1ccc(C(=O)c2cccc3ccccc23)c2ccccc12 | 0 (inactive) | 0 (inactive) | 0 (inactive) | 0 (inactive) | 0 (inactive) | 0 (inactive) | 0 (inactive) | 0 (inactive) | 0 (inactive) | 0 (inactive) | 0 (inactive) | 0 (inactive) | 0 (inactive) | 0 (inactive) | 0 (inactive) | – | – | – | – | –
23 | C[C@@H]1O[C@@H](O[C@H]2C[C@@H](O)[C@]3(CO)[C@H]4[C@H](O)C[C@]5(C)[C@@H](C6=CC(=O)OC6)CC[C@]5(O)[C@@H]4CC[C@]3(O)C2)[C@H](O)[C@H](O)[C@H]1O [Strophantine octahydrate] | 1 (active) | 1 (active) | 1 (active) | 1 (active) | 1 (active) | 1 (active) | 1 (active) | 1 (active) | 1 (active) | 1 (active) | 1 (active) | 1 (active) | 1 (active) | 1 (active) | 1 (active) | 1 | ≤ 0.3 | ≤ 0.3 | ≤ 0.3 | ≤ 0.3
